The campaign covered roughly 5,700 compounds. About 85 (1%) were called active. No stated cut-off is given here; in the data, active means p53-positive nuclei above about 36% (passing the limit was not always enough); inactive means the rest. The entries come from a sample that favours actives as a whole.
What was measured:
[1] = p53 stabilisation in HPV-positive human cells, imaging, p53-positive nuclei imaging, 24 h, 48 h (AID 1508601); settings: 24/48 h
[2] = molecular target: Cellular tumor antigen p53 (Homo sapiens) (UniProt P04637); assay: as above; settings: 24/48 h, stronger effect = higher value
Sequence of Cellular tumor antigen p53 (Homo sapiens) (P04637 whole entry, looked up): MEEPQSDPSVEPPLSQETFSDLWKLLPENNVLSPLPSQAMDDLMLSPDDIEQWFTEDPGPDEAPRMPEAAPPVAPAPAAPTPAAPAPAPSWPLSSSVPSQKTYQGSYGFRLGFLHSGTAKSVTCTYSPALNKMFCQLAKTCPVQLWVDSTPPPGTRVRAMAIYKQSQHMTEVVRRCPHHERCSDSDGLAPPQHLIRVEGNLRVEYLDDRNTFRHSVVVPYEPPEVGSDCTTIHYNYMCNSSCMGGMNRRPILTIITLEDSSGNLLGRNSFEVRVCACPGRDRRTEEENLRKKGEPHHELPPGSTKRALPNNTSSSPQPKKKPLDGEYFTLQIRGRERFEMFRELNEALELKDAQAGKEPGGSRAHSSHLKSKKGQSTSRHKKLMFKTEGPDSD

[3] = measured here: cell number at 24 h, Library stock concentration: 80 uM
[4] = measured here: cell number at 24 h, Library stock concentration: 400 uM
[5] = measured here: cell number at 24 h, Library stock concentration: 2 mM
[6] = measured here: cell number at 24 h, Library stock concentration: 10 mM
[7] = measured here: cell number at 48 h, Library stock concentration: 80 uM
[8] = measured here: cell number at 48 h, Library stock concentration: 400 uM
[9] = measured here: cell number at 48 h, Library stock concentration: 2 mM
[10] = measured here: cell number at 48 h, Library stock concentration: 10 mM
[11] = Library stock concentration: 80 uM
[12] = Library stock concentration: 400 uM
[13] = Library stock concentration: 2 mM
[14] = Library stock concentration: 10 mM
[15] = measured here: p53 positive nuclei at 24 h, Library stock concentration: 80 uM
[16] = measured here: p53 positive nuclei at 24 h, Library stock concentration: 400 uM
[17] = measured here: p53 positive nuclei at 24 h, Library stock concentration: 2 mM
[18] = measured here: p53 positive nuclei at 24 h, Library stock concentration: 10 mM
[19] = measured here: cell number at 24 h, concentration not given here
[20] = measured here: cell number at 48 h, concentration not given here
[21] = measured here: p53 positive nuclei at 24 h, concentration not given here
[22] = measured here: cell number at 24 h, Library stock concentration: 3.33 mM
[23] = measured here: cell number at 48 h, Library stock concentration: 3.33 mM
[24] = Library stock concentration: 3.33 mM
[25] = measured here: p53 positive nuclei at 24 h, Library stock concentration: 3.33 mM
[26] = measured here: cell number at 24 h, Library stock concentration: 46 uM
[27] = measured here: cell number at 24 h, Library stock concentration: 278 uM
[28] = measured here: cell number at 24 h, Library stock concentration: 1.67 mM
[29] = measured here: cell number at 48 h, Library stock concentration: 46 uM
[30] = measured here: cell number at 48 h, Library stock concentration: 278 uM
[31] = measured here: cell number at 48 h, Library stock concentration: 1.67 mM
[32] = Library stock concentration: 46 uM
[33] = Library stock concentration: 278 uM
[34] = Library stock concentration: 1.67 mM
[35] = measured here: p53 positive nuclei at 24 h, Library stock concentration: 46 uM
[36] = measured here: p53 positive nuclei at 24 h, Library stock concentration: 278 uM
[37] = measured here: p53 positive nuclei at 24 h, Library stock concentration: 1.67 mM

Q: Which nuclei count, normalised [1, 3] does the source give for `CN1CCC(c2c(O)cc(O)c3c(=O)cc(-c4ccccc4Cl)oc23)C(O)C1` (centres undefined) here?
A: 79.6%

Q: What about the nuclei count, normalised [1, 4] of the same compound?
A: 49.2%

Q: And the nuclei count, normalised [1, 5]?
A: 29.8%

Q: What about the nuclei count, normalised [1, 6] of the same compound?
A: 27.6%

Q: What about the nuclei count, normalised [1, 7] of the same compound?
A: 57.1%

Q: What about the nuclei count, normalised [1, 8] of the same compound?
A: 29.5%

Q: What about the nuclei count, normalised [1, 9] of the same compound?
A: 16%

Q: What about the nuclei count, normalised [1, 10] of the same compound?
A: 17.8%

Q: What about the p53-positive nuclei, normalised [2, 11] of the same compound?
A: 5.98% (inactive)

Q: And the p53-positive nuclei, normalised [2, 12]?
A: 41.3% (inactive)

Q: What about the p53-positive nuclei, normalised [2, 13] of the same compound?
A: 13.9% (inactive)

Q: What about the p53-positive nuclei, normalised [2, 14] of the same compound?
A: 7.27% (inactive)

Q: And the p53-positive nuclei, normalised [2, 15]?
A: 1.3%

Q: What about the p53-positive nuclei, normalised [2, 16] of the same compound?
A: 7.22%

Q: What about the p53-positive nuclei, normalised [2, 17] of the same compound?
A: 0.675%

Q: And the p53-positive nuclei, normalised [2, 18]?
A: 0.446%

Q: What does the source list for `CCCCC[C@H](O)/C=C/[C@@H]1[C@@H](C/C=C\CCCC(=O)NCC)[C@@H](O)C[C@H]1O`?
A: nuclei count, normalised [1, 19]: 106%; nuclei count, normalised [1, 20]: 102%; p53-positive nuclei, normalised ([2]; concentration not given here): 0.015% (inactive); p53-positive nuclei, normalised [2, 21]: -0.0692%

Q: Which results are given for `O=S(=O)(NO)c1ccccc1`?
A: nuclei count, normalised [1, 19]: 71.3%; nuclei count, normalised [1, 20]: 77%; p53-positive nuclei, normalised ([2]; concentration not given here): 0.0111% (inactive); p53-positive nuclei, normalised [2, 21]: -0.0732%

Q: With `O=C(/C=C/c1cccc(C(=O)NO)c1)NO` as the compound, how does the nuclei count, normalised [1, 19] read?
A: 114%

Q: And the nuclei count, normalised [1, 20]?
A: 107%

Q: What about the p53-positive nuclei, normalised ([2]; concentration not given here) of the same compound?
A: 0.114% (inactive)

Q: What about the p53-positive nuclei, normalised [2, 21] of the same compound?
A: 0.124%

Q: For `O=C(C=Cc1cccc(S(=O)(=O)Nc2ccccc2)c1)NO`, which nuclei count, normalised [1, 3] is on record?
A: 108%

Q: And the nuclei count, normalised [1, 4]?
A: 107%

Q: And the nuclei count, normalised [1, 5]?
A: 94.6%

Q: What about the nuclei count, normalised [1, 22] of the same compound?
A: 58%

Q: And the nuclei count, normalised [1, 6]?
A: 52.5%

Q: And the nuclei count, normalised [1, 7]?
A: 101%

Q: And the nuclei count, normalised [1, 8]?
A: 95.8%

Q: What about the nuclei count, normalised [1, 9] of the same compound?
A: 77.3%

Q: What about the nuclei count, normalised [1, 23] of the same compound?
A: 40.2%

Q: And the nuclei count, normalised [1, 10]?
A: 30.4%

Q: And the p53-positive nuclei, normalised [2, 11]?
A: 3.46% (inactive)

Q: What about the p53-positive nuclei, normalised [2, 12] of the same compound?
A: 0.535% (inactive)

Q: What about the p53-positive nuclei, normalised [2, 13] of the same compound?
A: 5.33% (inactive)

Q: And the p53-positive nuclei, normalised [2, 24]?
A: 46% (active)

Q: What about the p53-positive nuclei, normalised [2, 14] of the same compound?
A: 76% (active)

Q: And the p53-positive nuclei, normalised [2, 15]?
A: 0.856%

Q: And the p53-positive nuclei, normalised [2, 16]?
A: 1.2%

Q: What about the p53-positive nuclei, normalised [2, 17] of the same compound?
A: 10.1%

Q: What about the p53-positive nuclei, normalised [2, 25] of the same compound?
A: 51%

Q: What about the p53-positive nuclei, normalised [2, 18] of the same compound?
A: 64.7%

Q: With `CCCCCCCCc1cccc(NC(=O)C(N)COP(=O)(O)O)c1` (centres undefined) as the compound, how does the nuclei count, normalised [1, 26] read?
A: 114%

Q: What about the nuclei count, normalised [1, 27] of the same compound?
A: 118%

Q: What about the nuclei count, normalised [1, 28] of the same compound?
A: 113%

Q: And the nuclei count, normalised [1, 6]?
A: 108%

Q: What about the nuclei count, normalised [1, 29] of the same compound?
A: 110%

Q: What about the nuclei count, normalised [1, 30] of the same compound?
A: 108%

Q: And the nuclei count, normalised [1, 31]?
A: 107%

Q: What about the nuclei count, normalised [1, 10] of the same compound?
A: 101%

Q: And the p53-positive nuclei, normalised [2, 32]?
A: -0.108% (inactive)

Q: What about the p53-positive nuclei, normalised [2, 33] of the same compound?
A: 0.0439% (inactive)

Q: And the p53-positive nuclei, normalised [2, 34]?
A: -0.101% (inactive)

Q: What about the p53-positive nuclei, normalised [2, 14] of the same compound?
A: -0.166% (inactive)

Q: What about the p53-positive nuclei, normalised [2, 35] of the same compound?
A: 0.0125%

Q: What about the p53-positive nuclei, normalised [2, 36] of the same compound?
A: -0.0546%

Q: What about the p53-positive nuclei, normalised [2, 37] of the same compound?
A: -0.0401%

Q: And the p53-positive nuclei, normalised [2, 18]?
A: -0.218%

Q: For `CCCCCCCCCCCCCCCCCCCC(=O)NCCO`, which nuclei count, normalised [1, 19] is on record?
A: 110%

Q: And the nuclei count, normalised [1, 20]?
A: 108%

Q: What about the p53-positive nuclei, normalised ([2]; concentration not given here) of the same compound?
A: -0.151% (inactive)

Q: And the p53-positive nuclei, normalised [2, 21]?
A: -0.0865%

Q: Which nuclei count, normalised [1, 26] does the source give for `CCCCCc1ccc(C=CC(=O)Nc2ccccc2C(=O)O)cc1` here?
A: 113%

Q: And the nuclei count, normalised [1, 27]?
A: 109%

Q: And the nuclei count, normalised [1, 28]?
A: 111%

Q: And the nuclei count, normalised [1, 6]?
A: 109%

Q: What about the nuclei count, normalised [1, 29] of the same compound?
A: 113%

Q: And the nuclei count, normalised [1, 30]?
A: 110%

Q: And the nuclei count, normalised [1, 31]?
A: 110%

Q: And the nuclei count, normalised [1, 10]?
A: 106%

Q: What about the p53-positive nuclei, normalised [2, 32] of the same compound?
A: -0.18% (inactive)

Q: And the p53-positive nuclei, normalised [2, 33]?
A: -0.17% (inactive)

Q: What about the p53-positive nuclei, normalised [2, 34] of the same compound?
A: -0.244% (inactive)

Q: What about the p53-positive nuclei, normalised [2, 14] of the same compound?
A: -0.204% (inactive)

Q: What about the p53-positive nuclei, normalised [2, 35] of the same compound?
A: -0.087%

Q: What about the p53-positive nuclei, normalised [2, 36] of the same compound?
A: -0.151%

Q: And the p53-positive nuclei, normalised [2, 37]?
A: -0.151%

Q: And the p53-positive nuclei, normalised [2, 18]?
A: -0.0182%

Q: Which nuclei count, normalised [1, 3] does the source give for `CCCCc1nc2cc(C=CC(=O)NO)ccc2n1CCN(CC)CC` here?
A: 95.3%

Q: What about the nuclei count, normalised [1, 4] of the same compound?
A: 95.2%

Q: What about the nuclei count, normalised [1, 5] of the same compound?
A: 78.6%

Q: And the nuclei count, normalised [1, 22]?
A: 52.6%

Q: What about the nuclei count, normalised [1, 6] of the same compound?
A: 51%

Q: What about the nuclei count, normalised [1, 7] of the same compound?
A: 90.2%

Q: What about the nuclei count, normalised [1, 8] of the same compound?
A: 86.3%

Q: And the nuclei count, normalised [1, 9]?
A: 62.7%

Q: What about the nuclei count, normalised [1, 23] of the same compound?
A: 28.6%

Q: What about the nuclei count, normalised [1, 10] of the same compound?
A: 28.2%

Q: What about the p53-positive nuclei, normalised [2, 11] of the same compound?
A: 1.67% (inactive)

Q: What about the p53-positive nuclei, normalised [2, 12] of the same compound?
A: 3.58% (inactive)

Q: And the p53-positive nuclei, normalised [2, 13]?
A: 17.7% (inactive)

Q: And the p53-positive nuclei, normalised [2, 24]?
A: 87.1% (active)

Q: What about the p53-positive nuclei, normalised [2, 14] of the same compound?
A: 84.9% (active)

Q: And the p53-positive nuclei, normalised [2, 15]?
A: 5.63%

Q: And the p53-positive nuclei, normalised [2, 16]?
A: 7.57%

Q: What about the p53-positive nuclei, normalised [2, 17] of the same compound?
A: 33.7%

Q: And the p53-positive nuclei, normalised [2, 25]?
A: 71.3%

Q: And the p53-positive nuclei, normalised [2, 18]?
A: 79.8%
